Broadly, the inhibition is the change of the read-out against control, counted positive when it falls.

The campaign covered roughly 2,200 compounds. About 1,500 (68%) were called active. Cut-off read from the data, not from the text of the source: active = inhibition above about 23%; inactive = the rest. The set was probably picked from earlier hits. Not all results are given here.

Perilipin-5 (Homo sapiens) + 1-acylglycerol-3-phosphate O-acyltransferase ABHD5 (Homo sapiens), sequence (Q00G26 whole entry, looked up): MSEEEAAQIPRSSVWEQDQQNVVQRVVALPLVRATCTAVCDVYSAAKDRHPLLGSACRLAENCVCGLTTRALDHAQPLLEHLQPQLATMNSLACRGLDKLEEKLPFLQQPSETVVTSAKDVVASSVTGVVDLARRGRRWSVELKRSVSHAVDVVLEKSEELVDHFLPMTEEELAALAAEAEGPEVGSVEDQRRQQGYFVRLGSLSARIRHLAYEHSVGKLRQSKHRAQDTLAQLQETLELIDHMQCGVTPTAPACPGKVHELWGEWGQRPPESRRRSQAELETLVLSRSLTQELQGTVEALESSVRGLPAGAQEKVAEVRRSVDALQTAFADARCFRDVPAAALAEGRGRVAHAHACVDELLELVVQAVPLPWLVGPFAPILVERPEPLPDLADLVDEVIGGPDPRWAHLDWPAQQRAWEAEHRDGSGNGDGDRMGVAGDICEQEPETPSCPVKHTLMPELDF
Perilipin-5 (Homo sapiens) + 1-acylglycerol-3-phosphate O-acyltransferase ABHD5 (Homo sapiens), sequence (Q8WTS1 whole entry, looked up): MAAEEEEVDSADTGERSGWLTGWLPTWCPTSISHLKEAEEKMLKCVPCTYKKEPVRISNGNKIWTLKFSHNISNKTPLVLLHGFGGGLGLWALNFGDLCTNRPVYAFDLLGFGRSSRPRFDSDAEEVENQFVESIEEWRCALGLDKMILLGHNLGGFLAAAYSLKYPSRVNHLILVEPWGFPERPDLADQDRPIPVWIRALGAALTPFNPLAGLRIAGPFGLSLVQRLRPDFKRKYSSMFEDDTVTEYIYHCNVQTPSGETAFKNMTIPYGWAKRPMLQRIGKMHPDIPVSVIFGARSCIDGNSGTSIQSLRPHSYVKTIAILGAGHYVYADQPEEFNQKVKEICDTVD

This experiment concerns the target Perilipin-5 (Homo sapiens) + 1-acylglycerol-3-phosphate O-acyltransferase ABHD5 (Homo sapiens) (UniProt Q00G26+Q8WTS1). Put plainly: ABHD5-PLIN5 interaction inhibitors, confirmation, biochemical, luminescence (AID 651612).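 Note: 0% = DMSO vehicle wells.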 To be noted: at 4 µM, hits give high values.
As to `O=C1C=CC(=O)N1c1ccc(N2CCCCC2)cc1`, the inhibition is 36.2% (active).

`CCCCOC(=O)CNc1nnc(SCC(=O)OCC)[nH]c1=O`: the inhibition was 69.3% (active).

For the molecule `O=C(NCCOCc1ccc(Cl)cc1)c1ncn[nH]1`, the inhibition was 6.41% (inactive).

Turning to `C=C(C)C(=O)O[C@H]1C/C(C)=C\C(=O)/C=C(\C)[C@H](O)[C@@H]2OC(=O)C(=C)[C@@H]21`, the inhibition is 45.7% (active).

Regarding `N#Cc1ccc(C(C(=O)NCc2ccccc2)n2c(=O)c(-c3ccco3)nc3ccccc32)cc1` (configuration not stated), the inhibition was 91.9% (active).

As to `O=C1/C(=C\c2ccc([N+](=O)[O-])cc2)CS(=O)(=O)C/C1=C/c1ccc([N+](=O)[O-])cc1`, the inhibition is 103% (active).

`COc1ccc(/C=C/C(=O)c2ccc(NS(=O)(=O)c3ccc(C)cc3)cc2)cc1O`: the inhibition was 55.4% (active).

As for `Cc1ccc(NC(=O)Cn2sc3ccccc3c2=O)cc1`, the inhibition is 74% (active).

As to `O=C(N/N=C/C=C/c1ccco1)c1cccs1`, the inhibition was 40.2% (active).

With `COc1ccc2sc(-c3ccccc3OC)c(-c3ccc(OCCN4CCCC4)cc3)c2c1`, the inhibition was 15.5% (inactive).

For `CC1Cc2ccccc2N1CC(=O)Nc1ccc(S(N)(=O)=O)cc1` (configuration not stated), the inhibition is 7.58% (inactive).

On to `CSc1nnc(NC(=O)c2nc(S(=O)(=O)Cc3ccc(C)cc3)ncc2Cl)s1`, for which the inhibition is 79.6% (active).

On to `Cc1ccn(C(CC(=O)c2ccc(Br)cc2)C(=O)O)n1` (configuration not stated), for which the inhibition was 6% (inactive).

Turning to `Cc1cccc(C)c1NC(=O)C(c1cccc2ccccc12)n1c(=O)c(-c2ccco2)nc2ccccc21` (configuration not stated), the inhibition is 53% (active).

Regarding `O=C(NNc1ccccn1)c1ccc(Cl)nc1`, the inhibition was 2.34% (inactive).

`Cc1c(CCOC(=O)CC23CC4CC(CC(C)(C4)C2)C3)sc[n+]1Cc1ccc([N+](=O)[O-])cc1`: the inhibition was 16.8% (inactive).

`Cc1ccc(Cc2c(-c3ccco3)nc3ccc(Cl)cn23)cc1`: the inhibition was 32.4% (active).

In the case of `CC(=O)c1ccc(NC(=O)CCc2nnc3ccc(NCc4ccco4)nn23)cc1`, the inhibition was 9.27% (inactive).

For the molecule `N#Cc1ccccc1S(=O)(=O)N1CCN(Cc2c(O)ccc3ccccc23)CC1`, the inhibition is 53% (active).

With `Cc1nc(-c2ccccc2)sc1C(=O)/C=C/c1ccccc1`, the inhibition is 81.5% (active).

Turning to `O=C(/C=C/c1ccc(Cl)c([N+](=O)[O-])c1)c1ccc(O)cc1`, the inhibition was 90.2% (active).

Consider `Cc1csc(NC(=O)NC2(C(F)(F)F)Oc3ccccc3O2)n1`, for which the inhibition is 92.4% (active).

For `CC1=CC(C)(C)Nc2ccc(OC(=O)CN3C(=O)C4CCCCC4C3=O)cc21` (configuration not stated), the inhibition was 83.2% (active).

With `O=C1/C(=C\c2ccc(O)cc2)CCC1CNc1ccc(Cl)cc1` (configuration not stated), the inhibition is 25.6% (active).

Turning to `O=C(O)c1ccc2c(c1)C(=O)N(c1ccc(/C=C/C(=O)c3ccccc3)cc1)C2=O`, the inhibition was 94.7% (active).

Turning to `COc1ccccc1C1/C(=C(/O)c2ccc(C)cc2)C(=O)C(=O)N1Cc1ccco1` (configuration not stated), the inhibition is 2.17% (inactive).

For `Cn1sc(=O)c2cc(S(=O)(=O)NC3CC3)ccc21`, the inhibition is 34.2% (active).

On to `Cc1cc(C)nc(S/C=C/C(=O)c2ccccc2)n1`, for which the inhibition is 96.8% (active).

As for `O=C(NNc1c2ccccc2nc2ccccc12)c1cc2ccccc2cc1O`, the inhibition was 35.2% (active).

Consider `C[C@@H](CN1CCC[C@H]1CN1C(N)=NC[C@@H]1Cc1ccccc1)N1C[C@@H](Cc2ccccc2)N(CCCC2CCCC2)C1=N`, for which the inhibition is 11.3% (inactive).

For `O=C(CCN1CCc2ccccc2C(O)(c2ccccc2)C1)c1ccc2c(c1)OCCO2` (configuration not stated), the inhibition was 51.6% (active).

As to `C[C@@H]1C[C@@H]2O[C@H]2/C=C\C=C\C(=O)Cc2c(Cl)c(O)cc(O)c2C(=O)O1`, the inhibition was 53.1% (active).

For the molecule `COC(=O)C1(C)NC(c2ccccc2OC)C2C(=O)N(c3ccccc3)C(=O)C21` (configuration not stated), the inhibition is -5.37% (inactive).

In the case of `Cc1cccc(NC(=O)c2nc(S(=O)(=O)Cc3ccccc3)ncc2Cl)c1`, the inhibition was 90.7% (active).

`O=C(/C=C/c1ccc(Cl)cc1Cl)c1cccnc1`: the inhibition is 98.6% (active).

As for `O=C(Nc1nc(-c2ccco2)c(-c2ccco2)s1)c1ccco1`, the inhibition is 60.6% (active).

`O=C(CCl)Nc1ccc(Sc2ccc(NC(=O)CCl)cc2)cc1`: the inhibition was 40.2% (active).

On to `C=C1C(=O)[C@]23C[C@H]1CCC2[C@@]1(C)C(C[C@@H]3O)[C@](C)(C(=O)O)CC[C@@H]1O` (some centres not stated), for which the inhibition was 34.6% (active).

In the case of `CC(=O)N(c1ccc2oc(=O)sc2c1)S(=O)(=O)c1ccc(C)cc1`, the inhibition was -52.7% (inactive).

As for `COc1ccccc1-n1nnnc1S(=O)(=O)Cc1ccc(Cl)cc1`, the inhibition was 49.7% (active).

For `CN(C)CCCNC(=O)/C=C/c1ccc(OCc2c(F)cccc2Cl)cc1`, the inhibition was 10.8% (inactive).

As for `CCN1CCC(O)(/C=C/c2ccc(C)cc2)C(C(=O)/C=C/c2ccc(C)cc2)C1` (configuration not stated), the inhibition is 90.5% (active).

As for `c1ccc(CCC2=NCCn3cccc32)cc1`, the inhibition is 28.8% (active).

Regarding `COc1cccc2sc(N(CCCN(C)C)C(=O)C(c3ccccc3)c3ccccc3)nc12`, the inhibition is 18.3% (inactive).

As for `Cc1cccc(CS(=O)(=O)c2ncc(Cl)c(C(=O)Nc3ccc(F)cc3)n2)c1`, the inhibition is 82.7% (active).

`CC1(Oc2ccccc2-c2ccno2)CCN(Cc2ccc(-c3ccccc3)o2)C1` (configuration not stated): the inhibition is 16.2% (inactive).

For the molecule `CCN1/C(=C\c2ccc3ccccc3[n+]2CC)Sc2cc(C)ccc21`, the inhibition is 16.8% (inactive).

Turning to `CC1=CC(C)(C)Nc2ccc(OC(=O)C(Cc3ccccc3)N3C(=O)C4CCCCC4C3=O)cc21` (configuration not stated), the inhibition was -3.56% (inactive).

Take `Cc1ccc(CS(=O)(=O)c2ncc(Cl)c(C(=O)Nc3nnc(C)s3)n2)cc1`: the inhibition was 79.9% (active).

On to `CCS(=O)(=O)Nc1ccc(C2=NN(S(=O)(=O)c3ccc(F)cc3)C(c3ccco3)C2)cc1` (configuration not stated), for which the inhibition is 10.4% (inactive).

Regarding `Cc1ccc(-n2nc(-c3ccco3)cc2C(=O)NCc2cccnc2)cc1`, the inhibition is 38.1% (active).

Consider `O=C(Cn1nc(CNc2ccc(Cl)cc2)[n+]2c1CCCCC2)c1ccc(Cl)cc1`, for which the inhibition was 19.8% (inactive).

With `COC(=O)c1cnn2c(C(F)(F)F)cc(-c3ccco3)nc12`, the inhibition is 14% (inactive).

Take `COc1ccc(N/C=C(\C2OC(=O)c3ccccc32)[N+](=O)[O-])cc1` (configuration not stated): the inhibition is 9.16% (inactive).

As for `CCc1ccc(NC(=O)CSc2nnc(-c3cnccn3)n2Cc2ccco2)cc1`, the inhibition is 19.6% (inactive).

As to `O=C(Nc1ccccc1)c1nnsc1S(=O)(=O)c1ccc(Cl)cc1`, the inhibition was 64.1% (active).

For the molecule `O=C(NC1CCCCC1)C(c1cc2ccccc2o1)n1c(=O)c(-c2ccco2)nc2ccccc21` (configuration not stated), the inhibition is 80.4% (active).
